{"source": "PubChem BioAssay (NCI)", "note": "About 83,000 compounds went through this panel and 20% of them were active in at least one assay; those are over-represented in the sample as a whole.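 Single-dose data. Exposure time 48 hours. Values below 10 considered active.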 Active and inactive are the calls of the source."}
{"test_system": "MDA-MB-468 breast", "assay": "NCI-60 one-dose screen, 48 h (100 = growth as untreated, 0 = no growth, -100 = all killed)", "conditions": "10 µM unless noted"}
{"smiles": "O=C(Nc1ccc(F)cc1F)c1cc(F)ccc1O", "growth": "-0.731% (active)"}
{"smiles": "CCn1c(C)nc2cc(C(N)=O)ccc21", "growth": "102% (inactive)"}
{"smiles": "N=C(N)c1ccc(-c2ccc(-c3cccs3)s2)cc1F", "growth": "-77.4% (active)"}
{"smiles": "Nc1nc(Nc2ccccc2SSc2ccccc2Nc2nc(N)nc(-c3cccc(Br)c3)n2)nc(-c2cccc(Br)c2)n1", "growth": "95.4% (inactive)"}
{"smiles": "Cc1ccc(-c2nc(N3CCCNCC3)c3oc(-c4ccc(C)cc4)nc3n2)cc1", "growth": "5.4% (active)"}
{"smiles": "O=C(Nc1ccc(I)cc1F)c1cc(Br)ccc1O", "growth": "-2.63% (active)"}
{"smiles": "NC(=S)Nc1cccc(O)c1", "growth": "101% (inactive)"}
{"smiles": "CCCCCCCCOC(=O)CC[C@@H](C)[C@H]1CC[C@H]2[C@@H]3[C@H](OC(=O)CCN)C[C@@H]4C[C@H](OC(=O)CCN)CC[C@]4(C)[C@H]3C[C@H](OC(=O)CCN)[C@]12C", "growth": "3.95% (active)"}
{"smiles": "CCN(CC)CCNc1ccc(N=Nc2cnc3ccccc3c2)c2ccccc12", "growth": "-64.5% (active)"}
{"smiles": "CN1CCN(c2cc3c(cc2F)c(=O)c(C(=O)O)cn3-c2ccc(F)cc2)CC1", "growth": "110% (inactive)"}
{"smiles": "O=C(CCn1cnc2c(cc(-c3ccccc3)n2-c2ccccc2)c1=O)Nc1ccc(F)cc1", "growth": "78% (inactive)"}
{"smiles": "CC(=O)NC(CCC(=O)c1ccccc1)C(=O)O", "note": "(stereo not given)", "growth": "93.6% (inactive)"}
{"smiles": "CC(=O)Nc1nc(C(=O)N2N=C(C)/C(=C/c3ccccc3)C2=O)cs1", "growth": "103% (inactive)"}
{"smiles": "CC/C(=C(\\c1ccccc1)c1ccc(OCCNC)cc1)c1ccccc1", "growth": "-97.7% (active)"}
{"smiles": "O=C(Nc1cccc(C(=O)N2CCc3ccc(Cl)cc32)c1)c1ccco1", "growth": "-0.651% (active)"}
{"smiles": "C#Cc1nc(C2=C(C)C(=N\\O)/C(=N/O)C2)cs1", "growth": "82.6% (inactive)"}
{"smiles": "COC(=O)CC[C@@H](C)[C@H]1CC[C@H]2[C@@H]3CC[C@@H]4C[C@H](O)CC[C@]4(C)[C@H]3C[C@H](O)[C@]12C", "growth": "103% (inactive)"}
{"smiles": "O=c1[nH]c(-c2ccc(Cl)cc2)cn1-c1ccc(-n2cc(-c3ccc(Cl)cc3)[nH]c2=O)cc1", "growth": "103% (inactive)"}
{"smiles": "CCOC(=O)c1c(C)oc2ncnc(N3CCN(C(=O)COc4ccc(C(C)(C)C)cc4)CC3)c12", "growth": "60.9% (inactive)"}
{"smiles": "O=C(CCCCCCN1CC(=O)N2[C@@H](c3cc(F)cc(F)c3)c3[nH]c4ccccc4c3C[C@H]2C1=O)NO", "growth": "50.4% (inactive)"}
{"smiles": "COC(=O)C(N)CSC(c1ccccc1)(c1ccccc1)c1ccccc1", "note": "(stereo not given)", "growth": "11.5% (inactive)"}
{"smiles": "COc1ccc(C(=O)N/N=C/c2ccc(O)cc2O)cc1Nc1ccnc(C(F)(F)F)c1", "growth": "29.2% (inactive)"}
{"smiles": "COc1ccc(-c2nc3sccn3c2-c2ccnc(NCCCNS(=O)(=O)c3ccc4ccccc4c3)n2)cc1", "growth": "71.1% (inactive)"}
{"smiles": "Cc1ccc(S(=O)(=O)N(CC[C@@H]2C[C@H]2c2cc3ccccc3o2)C(=O)NC2CCCCC2)cc1", "growth": "95.3% (inactive)"}
{"smiles": "CC1CN(c2oc(-c3ccccc3)nc2C#N)CC(C)O1", "note": "(stereo not given)", "growth": "109% (inactive)"}
{"smiles": "CC(=O)Oc1ccc(C(c2ccc(OC(C)=O)cc2)c2ccccn2)cc1", "growth": "17.3% (inactive)"}
{"smiles": "COc1ccc(/C=N/C2=C(C#N)C(c3ccccc3)c3c(ccc4ccccc34)O2)cc1", "note": "(stereo not given)", "growth": "-3.92% (active)"}
{"smiles": "Cc1ccc2cccc(Oc3ccc(Nc4ncnc5onc(-c6ccccc6)c45)cc3)c2n1", "growth": "86.8% (inactive)"}
{"smiles": "OCCN1CCCCCCC1", "growth": "101% (inactive)"}
{"smiles": "CC1(C)CCC(S(=O)(=O)c2ccc3c(c2)/C(=N\\O)c2cc(S(=O)(=O)N4CCC(O)(c5cccc(C(F)(F)F)c5)CC4)ccc2-3)CC1", "growth": "-78.4% (active)"}
{"smiles": "O=[N+]([O-])c1ccc(OCCO)cc1", "growth": "120% (inactive)"}
{"smiles": "C#CCOc1cccc(Nc2ncnc3c(NC(=O)C=C)cccc23)c1", "growth": "-15.2% (active)"}
{"smiles": "N#Cc1cccc(CN2CCC3=C(C2)C(=O)N(Cc2ccc(Cl)cc2)C2=NCCCN23)c1", "growth": "-16.1% (active)"}
{"smiles": "Brc1ccc([I+]c2ccc(Br)cc2)cc1", "growth": "21.6% (inactive)"}
{"smiles": "COc1cc(/C=N/n2cnc3oc(-c4ccccc4)cc3c2=N)cc(CN2CCOCC2)c1O", "growth": "83.2% (inactive)"}
{"smiles": "O=C1Cc2cc(CCn3cncn3)c(Cl)cc2N1", "growth": "35.1% (inactive)"}
{"smiles": "COc1ccc(C(=O)c2cc3c(N)c(C(=O)Nc4cccc5ccccc45)sc3nc2C)cc1", "growth": "-0.26% (active)"}
{"smiles": "COc1ccc(C2C3=C(COC3=O)N(CCO)c3cc4c(cc32)OCCO4)cc1", "note": "(stereo not given)", "growth": "32.9% (inactive)"}
{"smiles": "Cc1ccc(OCCCCCCNCCO)c(C)c1", "growth": "-15.9% (active)"}
{"smiles": "CC(C)[N+]1(C)C2CC[C@@H]1CC(OC(=O)C(CO)c1ccccc1)C2", "note": "(stereo not given in full)", "growth": "109% (inactive)"}
